Several values for one entry are separate records, joined by “and”; a condition that tells them apart may be missing. Equal values may be shown once. About 79,000 compounds went through this panel and 15% of them were active in at least one assay; those are over-represented in the sample as a whole. Where a structure was tested more than once in an assay, its records may differ in their call. Activity calls are given as the source filed them. Cut-off read from the data, not from the text of the source: active = growth inhibition above about 70%; inactive = the rest.

This note sets out measurements from PubChem BioAssay (NCI).

The nature of the first assay: NCI Yeast Anticancer Drug Screen. Data for the sgs1 mgt1 strain (AID 161).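 Note: 0% = growth of cultures given vehicle only.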 Particulars: S. cerevisiae sgs1 mgt1 strain, at 5.0 µM (retest, dose inferred, filed as 0.5), stronger effect = higher value. Put shortly: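 Genetically altered yeast, compound exposure, growth inhibition relative to vehicle.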
Turning to `OCC1OC(n2cnc3c(=S)nc[nH]c32)C(O)C1O` (centres undefined), the growth inhibition was 0% (inactive).

As for `CCOC(=O)C(C(=O)c1ccccc1)C(=O)c1ccccc1`, the growth inhibition is 37% (inactive).

Consider `COC1/C=C\C=C(/C)C(=O)Nc2cc3nc4ccc(Br)cc4oc-3c(c2=O)CC(C)CC(OC)C(O)C(C)/C=C(\C)C1OC(N)=O` (centres undefined), for which the growth inhibition was 96% (active).

Regarding `Nc1ccc([N+](=O)[O-])c(S(=O)(=O)O)c1`, the growth inhibition was -60% (inactive).

In the case of `CCOc1ccc2ccccc2c1C(Cc1ccc(Cl)cc1)NCCO` (centres undefined), the growth inhibition is -21% (inactive).

Take `O=C1C(=Cc2ccc(O)cc2)N=C(c2ccccc2)N1n1c(-c2ccccc2)nc2ccccc2c1=O`: the growth inhibition was 9% (inactive).

As to `Cc1nc2ccccc2cc1CCl`, the growth inhibition is -51% (inactive).

Turning to `Cc1cc(NS(=O)(=O)c2ccc(N=Nc3cc(N=Nc4ccc(S(=O)(=O)Nc5cc(C)nc(C)n5)cc4)c4c(NC(=O)C(Cl)Cl)cccc4c3OC(=O)C(Cl)Cl)cc2)nc(C)n1` (tested in a mixture with another compound), the growth inhibition is 8% (inactive).

In the case of `CCCCCCN(CCCCCC)C(=O)C1=C(C)NC(C)=C(C(=O)N(CCCCCC)CCCCCC)C1`, the growth inhibition is -8% (inactive).

As to `O=[N+]([O-])Cc1cnc2nncn2n1`, the growth inhibition was 2% (inactive).

As to `COc1ccc(N/N=C(\CCN(C)C)c2ccccc2)cc1`, the growth inhibition was 16% (inactive).

Take `O=C(O)/C(=C(/c1ccccc1)c1ccc(Cl)cc1)c1ccccc1`: the growth inhibition was 46% (inactive).

`c1ccc([P+](CCCCCCCC[P+](c2ccccc2)(c2ccccc2)c2ccccc2)(c2ccccc2)c2ccccc2)cc1`: the growth inhibition was 46% (inactive).

For `OCCNc1nc(NCCO)c2nc(-c3ccccc3)c(-c3ccccc3)nc2n1`, the growth inhibition is -9% (inactive) and 0% (inactive).

Consider `OC(c1ccccc1)(c1ccccc1)c1ccccc1` (tested in a mixture with another compound), for which the growth inhibition is -3% (inactive).

For `CC(=O)Nc1c(Cl)c(Cl)c2c(c1Cl)Cc1cc(Cl)ccc1-2`, the growth inhibition was 99% (active).

Regarding `Cc1cc(C)nc(NS(=O)(=O)c2ccc(Nc3c4ccccc4nc4c(C(=O)NCCCN(CCO)CCO)cccc34)cc2)n1`, the growth inhibition is -2% (inactive).

Take `CCn1c2ccccc2c2ccc(N=Cc3ccc(N(C)C)cc3)cc21`: the growth inhibition is 2% (inactive).

Regarding `O=C(C(=Cc1ccccc1)C(=O)c1ccccc1)c1ccccc1`, the growth inhibition was 50% (inactive).

Take `c1ccc(C2=NC(c3ccccc3)=NS(S3=NC(c4ccccc4)=NC(c4ccccc4)=N3)=N2)cc1` (centres undefined): the growth inhibition was 20% (inactive).

As for `Nc1nc(-c2ccccn2)cc2ccccc12`, the growth inhibition was 22% (inactive).

For the compound `CCN(CC)CCCn1c2cc(=O)c(=O)cc-2[nH]c2cc(C)ccc21`, the growth inhibition was 2% (inactive).

As for `COc1cc(O)ccc1C(=S)SC`, the growth inhibition was 5% (inactive).

As for `O=[N+]([O-])C1=C(c2ccccc2)SC=C(c2ccccc2)S1`, the growth inhibition is 3% (inactive) and 22% (inactive).

For `N#CC1(C2SCCS2=O)C2=C(C(=O)c3ccccc3C2=O)N2CCCC21` (centres undefined), the growth inhibition was 23% (inactive).

Turning to `O=C1C=CC(=O)C(C2OC(=O)C(Br)=C2Br)=C1` (centres undefined), the growth inhibition is -18% (inactive).

`CN1CCN(CCCN2c3ccccc3Sc3ccc(C(F)(F)F)cc32)CC1`: the growth inhibition was -7% (inactive) and 0% (inactive).

On to `Cc1ccc(S(=O)(=O)C23C(N=NC2(C)C)C3(C)C)cc1` (centres undefined), for which the growth inhibition was -16% (inactive).

Take `COC(=O)C(=O)C(C(=O)C(c1ccccc1)c1ccccc1)c1nc2n(c1O)/C(=N/C(=O)Nc1ccc(Cl)cc1)N=N2` (centres undefined): the growth inhibition is 6% (inactive).

Take `O=C(O)c1ccc2c(c1)Cc1cc([N+](=O)[O-])ccc1-2`: the growth inhibition is 7% (inactive).

Consider `O=c1[nH]c2cc([N+](=O)[O-])ccc2nc1/C=C(\O)c1ccc([N+](=O)[O-])cc1`, for which the growth inhibition was 13% (inactive).

In the case of `c1ccc(C(c2ccccc2)n2ccnc2)cc1`, the growth inhibition was -23% (inactive).

On to `c1ccc2c(c1)CNc1ccccc1-2`, for which the growth inhibition was 0% (inactive).

`COC(=O)c1nnn(-c2ccc(S(N)(=O)=O)cc2)c1N`: the growth inhibition is -9% (inactive).

As to `COC(=O)c1ccc(O)c(OC)c1`, the growth inhibition is 0% (inactive).

For the compound `O=c1[nH]c(SCc2c(Cl)c(Cl)c(Cl)c(Cl)c2Cl)nc(=S)[nH]1`, the growth inhibition was 3% (inactive).

On to `Cc1nc2c(ccc3[nH]c4ccccc4c32)s1`, for which the growth inhibition is 16% (inactive).

Staying with this assay, now noted: S. cerevisiae sgs1 mgt1 strain, at 50.0 µM (retest, dose inferred, filed as 5.0), stronger effect = higher value.
Turning to `OCC1OC(n2cnc3c(=S)nc[nH]c32)C(O)C1O` (centres undefined), the growth inhibition was 5% (inactive).

As for `CCOC(=O)C(C(=O)c1ccccc1)C(=O)c1ccccc1`, the growth inhibition was 82% (active).

Turning to `COC1/C=C\C=C(/C)C(=O)Nc2cc3nc4ccc(Br)cc4oc-3c(c2=O)CC(C)CC(OC)C(O)C(C)/C=C(\C)C1OC(N)=O` (centres undefined), the growth inhibition was 98% (active).

`Nc1ccc([N+](=O)[O-])c(S(=O)(=O)O)c1`: the growth inhibition is -54% (inactive).

As to `CCOc1ccc2ccccc2c1C(Cc1ccc(Cl)cc1)NCCO` (centres undefined), the growth inhibition is 2% (inactive).

For the compound `O=C1C(=Cc2ccc(O)cc2)N=C(c2ccccc2)N1n1c(-c2ccccc2)nc2ccccc2c1=O`, the growth inhibition was 29% (inactive).

`Cc1nc2ccccc2cc1CCl`: the growth inhibition was 91% (active).

In the case of `Cc1cc(NS(=O)(=O)c2ccc(N=Nc3cc(N=Nc4ccc(S(=O)(=O)Nc5cc(C)nc(C)n5)cc4)c4c(NC(=O)C(Cl)Cl)cccc4c3OC(=O)C(Cl)Cl)cc2)nc(C)n1` (tested in a mixture with another compound), the growth inhibition was 79% (active).

`CCCCCCN(CCCCCC)C(=O)C1=C(C)NC(C)=C(C(=O)N(CCCCCC)CCCCCC)C1`: the growth inhibition was -1% (inactive).

As for `O=[N+]([O-])Cc1cnc2nncn2n1`, the growth inhibition was 96% (active).

Consider `COc1ccc(N/N=C(\CCN(C)C)c2ccccc2)cc1`, for which the growth inhibition is 61% (inactive).

For `O=C(O)/C(=C(/c1ccccc1)c1ccc(Cl)cc1)c1ccccc1`, the growth inhibition was 100% (active).

With `c1ccc([P+](CCCCCCCC[P+](c2ccccc2)(c2ccccc2)c2ccccc2)(c2ccccc2)c2ccccc2)cc1`, the growth inhibition is 98% (active).

With `OCCNc1nc(NCCO)c2nc(-c3ccccc3)c(-c3ccccc3)nc2n1`, the growth inhibition was 88% (active) and 51% (inactive).

`OC(c1ccccc1)(c1ccccc1)c1ccccc1` (tested in a mixture with another compound): the growth inhibition was 90% (active).

As for `CC(=O)Nc1c(Cl)c(Cl)c2c(c1Cl)Cc1cc(Cl)ccc1-2`, the growth inhibition is 49% (inactive).

Take `Cc1cc(C)nc(NS(=O)(=O)c2ccc(Nc3c4ccccc4nc4c(C(=O)NCCCN(CCO)CCO)cccc34)cc2)n1`: the growth inhibition was -5% (inactive).

Take `CCn1c2ccccc2c2ccc(N=Cc3ccc(N(C)C)cc3)cc21`: the growth inhibition was 40% (inactive).

Regarding `O=C(C(=Cc1ccccc1)C(=O)c1ccccc1)c1ccccc1`, the growth inhibition was 95% (active).

On to `c1ccc(C2=NC(c3ccccc3)=NS(S3=NC(c4ccccc4)=NC(c4ccccc4)=N3)=N2)cc1` (centres undefined), for which the growth inhibition is 98% (active).

For `Nc1nc(-c2ccccn2)cc2ccccc12`, the growth inhibition was 77% (active).

For `CCN(CC)CCCn1c2cc(=O)c(=O)cc-2[nH]c2cc(C)ccc21`, the growth inhibition was 74% (active).

Take `COc1cc(O)ccc1C(=S)SC`: the growth inhibition is 66% (inactive).

`O=[N+]([O-])C1=C(c2ccccc2)SC=C(c2ccccc2)S1`: the growth inhibition was -1% (inactive) and -5% (inactive).

With `N#CC1(C2SCCS2=O)C2=C(C(=O)c3ccccc3C2=O)N2CCCC21` (centres undefined), the growth inhibition was 67% (inactive).

Consider `O=C1C=CC(=O)C(C2OC(=O)C(Br)=C2Br)=C1` (centres undefined), for which the growth inhibition is -1% (inactive).

For the compound `CN1CCN(CCCN2c3ccccc3Sc3ccc(C(F)(F)F)cc32)CC1`, the growth inhibition is 95% (active) and 73% (active).

Turning to `Cc1ccc(S(=O)(=O)C23C(N=NC2(C)C)C3(C)C)cc1` (centres undefined), the growth inhibition was 4% (inactive).

As to `COC(=O)C(=O)C(C(=O)C(c1ccccc1)c1ccccc1)c1nc2n(c1O)/C(=N/C(=O)Nc1ccc(Cl)cc1)N=N2` (centres undefined), the growth inhibition is 80% (active).

For `O=C(O)c1ccc2c(c1)Cc1cc([N+](=O)[O-])ccc1-2`, the growth inhibition was 85% (active).

As for `O=c1[nH]c2cc([N+](=O)[O-])ccc2nc1/C=C(\O)c1ccc([N+](=O)[O-])cc1`, the growth inhibition was 85% (active).

As to `c1ccc(C(c2ccccc2)n2ccnc2)cc1`, the growth inhibition was 37% (inactive).

As for `c1ccc2c(c1)CNc1ccccc1-2`, the growth inhibition was 66% (inactive).

For `COC(=O)c1nnn(-c2ccc(S(N)(=O)=O)cc2)c1N`, the growth inhibition is -20% (inactive).

On to `COC(=O)c1ccc(O)c(OC)c1`, for which the growth inhibition is -1% (inactive).

As for `O=c1[nH]c(SCc2c(Cl)c(Cl)c(Cl)c(Cl)c2Cl)nc(=S)[nH]1`, the growth inhibition is 95% (active).

Consider `Cc1nc2c(ccc3[nH]c4ccccc4c32)s1`, for which the growth inhibition is 99% (active).
